SMILES strings stand for the structures. Values without a mark were called inactive. Inconclusive results are not listed. Activity calls are given as the source filed them. Unless noted, calls come from the whole dose curve; as a rule, active = well fitted curve in the direction sought with a large enough effect in the repeat runs; inconclusive = weak or mixed curves; inactive = no such curve, though single readings can be large; an effect the other way counts as inactive or inconclusive.

The nature of assay [1]: qHTS assay to identify small molecule antagonists of the androgen receptor (AR) signaling pathway using the MDA cell line in the presence of 0.5 nM R1881 - cell viability counter screen (AID 1259242). Note: nearly all actives have a fitted effect of over 45% in size. Note: potency is the fitted concentration of half-maximal effect. Summed up: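 Cells seeded at 3,000/well and allowed 5 hr at 37C, 0% CO2 before compound transfer and R1881 (0.5 nM final) addition; 16 hr later, live-cell protease fluorescence indicated cytotoxicity.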
Background: In qHTS, concentration-response curves come from the screen itself.

For assay [2], the target named is Androgen receptor (Homo sapiens) (UniProt P10275). Put plainly: qHTS assay to identify small molecule antagonists of the androgen receptor (AR) signaling pathway using the MDA cell line in the presence of 0.5 nM R1881 (AID 1259243). Note: nearly all actives have a fitted effect of over 50% in size. Note: potency is the fitted concentration of half-maximal effect. In a few lines: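 Luminescence from an AR/GR-responsive MMTV-luciferase construct in MDA-kb2 breast carcinoma cells, read 30 min after ONE-Glo, following 16 hr co-treatment with compounds and 0.5 nM R1881.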
Chain of Androgen receptor (Homo sapiens) (P10275 whole entry, looked up): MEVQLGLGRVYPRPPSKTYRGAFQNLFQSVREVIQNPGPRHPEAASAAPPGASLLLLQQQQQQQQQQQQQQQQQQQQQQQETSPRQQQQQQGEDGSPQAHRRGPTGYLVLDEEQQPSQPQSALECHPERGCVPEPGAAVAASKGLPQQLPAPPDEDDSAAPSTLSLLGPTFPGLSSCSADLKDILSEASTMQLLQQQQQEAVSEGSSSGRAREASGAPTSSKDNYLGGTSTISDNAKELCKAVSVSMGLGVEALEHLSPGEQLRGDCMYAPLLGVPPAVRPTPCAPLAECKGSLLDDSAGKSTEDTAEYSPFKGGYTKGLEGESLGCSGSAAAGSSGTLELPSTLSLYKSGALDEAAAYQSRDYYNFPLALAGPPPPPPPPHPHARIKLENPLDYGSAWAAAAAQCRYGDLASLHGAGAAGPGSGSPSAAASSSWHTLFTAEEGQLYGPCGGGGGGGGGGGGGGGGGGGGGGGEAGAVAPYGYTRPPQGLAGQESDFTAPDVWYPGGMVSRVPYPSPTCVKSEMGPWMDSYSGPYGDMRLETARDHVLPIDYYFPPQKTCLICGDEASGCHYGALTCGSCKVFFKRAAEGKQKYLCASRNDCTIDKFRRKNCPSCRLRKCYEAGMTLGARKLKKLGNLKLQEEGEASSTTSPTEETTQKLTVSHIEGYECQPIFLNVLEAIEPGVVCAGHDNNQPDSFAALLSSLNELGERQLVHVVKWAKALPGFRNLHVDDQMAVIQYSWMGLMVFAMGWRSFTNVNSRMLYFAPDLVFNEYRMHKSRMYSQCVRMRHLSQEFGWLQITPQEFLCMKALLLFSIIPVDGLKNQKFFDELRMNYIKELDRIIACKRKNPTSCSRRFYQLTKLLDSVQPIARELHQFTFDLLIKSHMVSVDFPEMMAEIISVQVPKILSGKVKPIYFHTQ

Assay [3] addresses Estrogen receptor (Homo sapiens) (UniProt P03372). Kind of assay: qHTS assay to identify small molecule antagonists of the estrogen receptor alpha (ER-alpha) signaling pathway using the BG1 cell line in the presence of 0.1 nM 17-beta-estradiol (AID 1259244). Note: nearly all actives have a fitted effect of over 50% in size. Note: potency is the fitted concentration of half-maximal effect. In a few lines:
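Luciferase signal from VM7Luc4E2 ERE-reporter cells, co-dosed with test compound and 0.1 nM final 17beta-estradiol for 22 h, read with ONE-Glo.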

Assay [4] is described as follows: qHTS assay to identify small molecule phospholipidosis (PLD) inducers (AID 1259344; active = well fitted curve in the direction sought with a large enough effect; an effect the other way counts as inactive or inconclusive). Summed up: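 Read-out is LipidTOX Red fluorescence (ex 595/em 615) imaged in HepG2 cells after 24 h compound exposure at 37 C, with Hoechst nuclear counterstain (ex 352/em 461) allowing per-cell normalisation.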
Assay [5] can be described thus: qHTS assay to identify small molecule HDAC inhibitors (AID 1259364). Note: potency is the fitted concentration of half-maximal effect.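 Note: wild-type HCT-116 cells with endogenous class I/II HDAC activity; nearly all actives have a fitted effect of over 45% in size.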 Summed up: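 HCT-116 wt cells, 1,500/well, overnight attach. Compounds (DMSO) 2 h, 37 °C. HDAC-Glo I/II, 30 min RT. Luminescence.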
Assay [6] in a line: qHTS assay to identify small molecule HDAC inhibitors - cell viability counter screen (AID 1259365). Note: series mostly up to about 92 µM; nearly all actives have a fitted effect of over 50% in size. In a few lines:
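Following a 2hr exposure of overnight-plated wild-type HCT-116 cells to DMSO-delivered compounds, CellTiter-Glo was added and luminescence recorded after 30min at room temperature.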

Assay [7] in a line: qHTS assay to identify small molecule antagonists of the sonic hedgehog signaling (Shh) pathway - cell viability counter screen (AID 1259367). Note: nearly all actives have a fitted effect of over 55% in size. Note: potency is the fitted concentration of half-maximal effect. In a few lines:
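Fluorescence read-out (CellTiter-Fluor, 1 hr at 37C) taken after 23 hr compound treatment of 3T3 Gli1-Luc cells stimulated with conditioned medium. Cells were seeded at 2,000 per well and pre-incubated 4 hr.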

Assay [8] can be described thus: qHTS assay to identify small molecule agonists of the sonic hedgehog signaling (Shh) pathway (AID 1259368; calls by dose curve;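 note: NIH/3T3-derived 3T3Gli1-Luc cells carrying a stable Gli1-driven firefly luciferase reporter; series mostly up to about 92 µM; nearly all actives have a fitted effect of over 15% in size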). Summed up:
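Following a 24 hr incubation with DMSO-dissolved compounds at 37 C, 5% CO2, Gli1-Luc NIH/3T3-derived cells received luciferase reagent for 30 min at room temperature prior to luminescence measurement.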

Assay [9] in a line: qHTS assay to identify small molecule antagonists of the sonic hedgehog signaling (Shh) pathway (AID 1259369; calls by dose curve; note: nearly all actives have a fitted effect of over 45% in size; note: potency is the fitted concentration of half-maximal effect). Summed up:
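Read-out is luminescence from a firefly luciferase gene controlled by the Gli1 response element, in 3T3Gli1-Luc cells pre-incubated 4hr then exposed to compounds and conditioned medium for 24hr.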

The target of assay [10] is Estrogen receptor beta (Homo sapiens) (UniProt Q92731). Put plainly: qHTS assay to identify small molecule agonists of the estrogen receptor beta (ER-beta) signaling pathway (AID 1259377; active = well fitted activation curve with a large enough effect in the signal ratio in the repeat runs, not every such curve was filed as active; the % refers to the signal ratio). In a few lines:
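In HEK293T cells bearing a UAS-beta-lactamase reporter under ER-beta control, DMSO-delivered compounds were incubated for 16 hr at 37C. Activity was detected as fluorescence 2 hours after LiveBLAzer B/G FRET substrate addition.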

Assay [11] shares this target. Kind of assay: qHTS assay to identify small molecule antagonists of the estrogen receptor beta (ER-beta) signaling pathway (AID 1259378; active = well fitted inhibition curve with a large enough effect in the signal ratio in the repeat runs, not every such curve was filed as active; the % refers to the signal ratio; note: potency is the fitted concentration of half-maximal effect). Summed up:
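ER-beta-UAS-bla HEK293T cells in 2% charcoal-stripped FBS medium treated with compound plus 1nM final 17-beta-estradiol for 16 hr at 37C. Beta-lactamase reporter read by FRET substrate fluorescence after 2 hours at room temperature.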

The nature of assay [12]: qHTS assay to identify small molecule agonists of the androgen receptor (AR) signaling pathway in the presence of an antagonist - cell viability counter screen (AID 1259379). Note: nearly all actives have a fitted effect of over 25% in size. Note: potency is the fitted concentration of half-maximal effect. Summed up: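 Each compound was tested at 15 concentrations on MDA-kb2 cells in the presence of 3.0uM nilutamide. Viability was measured by CellTiter-Fluor fluorescence after a 16 hr incubation at 37C in a CO2-free atmosphere.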

A short description of assay [13]: qHTS assay to identify small molecule agonists of the estrogen receptor beta (ER-beta) signaling pathway - cell viability counter screen (AID 1259380). Note: nearly all actives have a fitted effect of over 30% in size. Note: potency is the fitted concentration of half-maximal effect. Summed up: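 Compounds dissolved in DMSO were pin-transferred onto ER-beta-UAS-bla HEK293T cells that had settled 6 hr, and exposure ran 16 hr at 37C. Following the reporter read, CellTiter-Glo luminescence after 30 min at room temperature indicated cytotoxicity.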

Assay [14] concerns the target Androgen receptor (Homo sapiens) (UniProt P10275). Kind of assay: qHTS assay to identify small molecule agonists of the androgen receptor (AR) signaling pathway in the presence of an antagonist (AID 1259381; calls by dose curve; note: nearly all actives have a fitted effect of over 15% in size). In a few lines:
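Plated MDA-kb2 cells (3,000/well) were pre-incubated 5hr, given nilutamide (3.0uM final) or buffer, then dosed with compounds in DMSO at 15 concentrations. Luciferase activity was quantified by luminescence after 16hr at 37C.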

Assay [15] in a line: qHTS assay to identify small molecule antagonists of the estrogen receptor beta (ER-beta) signaling pathway - cell viability counter screen (AID 1259382). Note: nearly all actives have a fitted effect of over 55% in size. Note: potency is the fitted concentration of half-maximal effect. Summed up:
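CellTiter-Glo ATP luminescence measured after the LiveBLAzer read in the same wells; ER-beta-UAS-bla HEK293T cells, 16 hr compound treatment with 1nM 17-beta-estradiol agonist at 37C, 5% CO2.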

Assay [16] has as its target Estrogen receptor (Homo sapiens) (UniProt P03372). Put plainly: qHTS assay to identify small molecule agonists of the estrogen receptor alpha (ER-alpha) signaling pathway in the presence of an antagonist (AID 1259383; calls by dose curve; note: top concentration of the series differs between compounds; nearly all actives have a fitted effect of over 15% in size). In a few lines:
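Luminescent ERE-luciferase reporter, VM7Luc4E2 cells (endogenous ER-alpha); 10.0nM ICI-182,780 final; 15-point compound titration; 22hr at 37C; ONE-Glo, 30min RT.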

A short description of assay [17]: qHTS assay to identify small molecule agonists or antagonists of the thyroid stimulating hormone receptor (TSHR) signaling pathway - wild type cell line counter screen (AID 1259384; calls by dose curve). Summed up: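 Wild-type Hek293 cells, 800/well, 18 h at 37C, then compound with Ro20-1724 for 30 min RT. cAMP by HTRF (cAMP-d2/anti-cAMP cryptate), 1 h RT, fluorescence read. 15 concentrations, triplicates.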

The target of assay [18] is Thyrotropin receptor (Homo sapiens) (UniProt P16473). Kind of assay: qHTS assay to identify small molecule antagonists of the thyroid stimulating hormone receptor (TSHR) signaling pathway (AID 1259385; calls by dose curve; note: nearly all actives have a fitted effect of over 20% in size; note: potency is the fitted concentration of half-maximal effect). In a few lines: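 TSHR-HEK293 cells (800/well) plated 18 h, then compounds with Ro20-1724 and TSH at 1.5 ng/mL final, 30 min at room temperature. cAMP quantified by HTRF (cAMP-d2/anti-cAMP-cryptate, 1 h); 15 concentrations in triplicate.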
Chain of Thyrotropin receptor (Homo sapiens) (P16473 whole entry, looked up): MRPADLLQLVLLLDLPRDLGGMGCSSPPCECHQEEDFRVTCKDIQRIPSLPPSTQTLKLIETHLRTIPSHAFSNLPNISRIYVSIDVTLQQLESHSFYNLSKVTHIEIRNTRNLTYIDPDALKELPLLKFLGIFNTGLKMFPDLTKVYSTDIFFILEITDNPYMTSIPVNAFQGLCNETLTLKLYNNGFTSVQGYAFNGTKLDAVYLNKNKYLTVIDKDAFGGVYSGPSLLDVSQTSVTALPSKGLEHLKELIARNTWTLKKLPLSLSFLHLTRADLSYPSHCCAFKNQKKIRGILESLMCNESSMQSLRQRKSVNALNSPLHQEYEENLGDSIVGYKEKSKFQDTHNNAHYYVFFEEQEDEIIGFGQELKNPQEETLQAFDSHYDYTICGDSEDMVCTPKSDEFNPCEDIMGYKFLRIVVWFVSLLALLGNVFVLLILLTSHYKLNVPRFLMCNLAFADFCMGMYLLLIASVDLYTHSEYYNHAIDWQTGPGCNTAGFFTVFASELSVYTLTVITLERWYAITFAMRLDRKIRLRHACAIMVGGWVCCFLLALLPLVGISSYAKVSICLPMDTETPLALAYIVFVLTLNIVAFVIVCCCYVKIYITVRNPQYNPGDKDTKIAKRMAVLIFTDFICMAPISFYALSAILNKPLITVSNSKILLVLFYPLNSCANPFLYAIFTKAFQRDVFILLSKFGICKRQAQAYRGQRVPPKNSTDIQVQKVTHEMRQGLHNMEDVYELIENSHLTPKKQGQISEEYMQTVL

Assay [19] is described as follows: qHTS assay to identify small molecule agonists of the estrogen receptor alpha (ER-alpha) signaling pathway in the presence of an antagonist - cell viability counter screen (AID 1259386).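 Note: series mostly up to about 92 µM; cells exposed to compounds for 22 h at 37 °C before the viability read; nearly all actives have a fitted effect of over 30% in size.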 Summed up:
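Using estrogen-depleted VM7Luc4E2 cells, the 15-concentration compound series was applied together with 10.0nM ICI-182,780 and incubated 22hr at 37C/5% CO2. Cell viability was then scored by CellTiter-Fluor.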

Assay [20] can be described thus: qHTS assay to identify small molecule agonists of the sonic hedgehog signaling (Shh) pathway - cell viability counter screen (AID 1259366). Note: nearly all actives have a fitted effect of over 50% in size. Summed up:
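After a 4hr attachment at 37C, NIH/3T3 cells bearing an integrated Gli1-driven luciferase reporter were dosed with compounds. Treatment lasted 24hr, with the final hour including CellTiter-Fluor for a fluorescence viability measurement.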
% is set by controls: 0 for no effect and ±100 for the full control effect.

Chain of Estrogen receptor beta (Homo sapiens) (Q92731 whole entry, looked up): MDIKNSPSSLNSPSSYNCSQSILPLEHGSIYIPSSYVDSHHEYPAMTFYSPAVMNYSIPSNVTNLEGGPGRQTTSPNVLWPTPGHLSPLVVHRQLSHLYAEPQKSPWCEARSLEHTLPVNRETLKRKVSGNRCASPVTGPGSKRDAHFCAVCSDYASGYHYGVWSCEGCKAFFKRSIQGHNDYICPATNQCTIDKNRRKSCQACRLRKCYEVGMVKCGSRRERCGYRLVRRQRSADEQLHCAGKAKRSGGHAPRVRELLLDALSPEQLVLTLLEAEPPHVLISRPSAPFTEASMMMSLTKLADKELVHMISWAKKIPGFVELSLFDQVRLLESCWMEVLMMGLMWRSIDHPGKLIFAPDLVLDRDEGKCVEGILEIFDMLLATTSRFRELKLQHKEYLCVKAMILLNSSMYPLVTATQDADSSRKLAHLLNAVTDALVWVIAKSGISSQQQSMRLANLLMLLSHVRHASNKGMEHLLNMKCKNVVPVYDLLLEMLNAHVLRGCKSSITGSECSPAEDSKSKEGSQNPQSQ
Chain of Estrogen receptor (Homo sapiens) (P03372 whole entry, looked up): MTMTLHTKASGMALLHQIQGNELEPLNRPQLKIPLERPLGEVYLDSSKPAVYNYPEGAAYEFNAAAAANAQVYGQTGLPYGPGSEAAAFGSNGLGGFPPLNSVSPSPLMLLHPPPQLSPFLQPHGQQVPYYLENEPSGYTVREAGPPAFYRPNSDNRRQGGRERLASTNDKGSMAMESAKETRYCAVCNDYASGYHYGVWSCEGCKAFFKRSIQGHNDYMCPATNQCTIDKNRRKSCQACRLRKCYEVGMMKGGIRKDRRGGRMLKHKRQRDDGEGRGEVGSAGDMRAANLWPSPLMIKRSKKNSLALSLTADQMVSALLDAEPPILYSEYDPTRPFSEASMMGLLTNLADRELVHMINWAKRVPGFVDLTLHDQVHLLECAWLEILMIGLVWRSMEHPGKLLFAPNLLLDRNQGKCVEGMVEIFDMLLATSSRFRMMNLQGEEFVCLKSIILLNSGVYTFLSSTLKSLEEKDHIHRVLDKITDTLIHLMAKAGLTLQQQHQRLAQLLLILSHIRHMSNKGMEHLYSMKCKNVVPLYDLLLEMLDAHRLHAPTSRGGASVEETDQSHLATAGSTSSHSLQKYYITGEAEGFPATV

As for `Clc1ccc2nsnc2c1NC1=NCCN1`, the Potency result in [1], in [2], in assay [3], in [4], in assay [5] and in assay [6] was “inactive” in each case. For the same molecule, the Potency entry in [7], in assay [8], in [9], in assay [10], in assay [11] and in assay [12] was “inactive” throughout. In addition, the Potency entry in assay [13], in [14], in assay [15], in [16], in assay [18] and in assay [19] was “inactive” throughout. Moreover, in [17], the outcome was inactive.
For `Cc1nc(-c2ccc3c(c2)CCN(CCC2CCC(NC(=O)/C=C/c4ccc(F)cc4)CC2)CC3)no1` (stereo not drawn), the Potency result in assay [1], in assay [2], in [3], in [5], in assay [6] and in assay [20] was “inactive” throughout. The Potency result in assay [7], in [8], in assay [9], in assay [12], in assay [13] and in [14] was “inactive” throughout. The Potency entry in [15], in assay [16], in assay [18] and in assay [19] was “inactive” in each case. In addition, in assay [17], the molecule was classed as inactive.
Regarding `CC[C@@]1(O)C(=O)OCc2c1cc1n(c2=O)Cc2c-1nc1ccccc1c2/C=N/OC(C)(C)C`, the Potency result in assay [1], in [5], in assay [6], in assay [7], in [14] and in assay [15] was “inactive” throughout. For the same molecule, the Potency entry in assay [16] is “inactive”. Also, the Potency is 0.133 µM (active) in [2], 0.188 µM (active) in assay [3], 0.0668 µM (active) in assay [9] and 11.9 µM (active) in assay [18]. For the same molecule, the molecule was classed as inactive in [17].
Take `Fc1ccc([C@@H]2CCNC[C@H]2COc2ccc3c(c2)OCO3)cc1`: the Potency result in assay [1], in assay [2], in assay [3], in [4], in assay [6] and in [20] was “inactive” each time. Also, the Potency result in [7], in assay [14], in [16], in assay [18] and in [19] was “inactive” in each case. The Potency is 33.5 µM (active) in assay [13] and 26.6 µM (active) in assay [15]. Further, in assay [17], the molecule was classed as inactive.
As to `CC(C)(C)C(=O)OCOC(=O)C1N2C(=O)CC2S(=O)(=O)C1(C)C` (stereo not drawn), the Potency result in assay [1], in assay [2], in assay [3], in assay [5], in [6] and in [20] was “inactive” throughout. The Potency entry in [7], in [8], in assay [9], in assay [12], in assay [14] and in assay [15] was “inactive” each time. The Potency result in assay [16], in assay [18] and in [19] was “inactive” in each case. For the same molecule, in assay [4], the PLD induction is 3.21% [at 0.0123 µM]. Also, the Potency in assay [11] is 10.6 µM (active).
Turning to `CCOC(=O)c1nc(C(Cl)(Cl)Cl)n(-c2ccc(Cl)cc2Cl)n1`, the Potency entry in assay [1], in assay [3], in assay [5], in assay [6], in assay [20] and in assay [8] was “inactive” in each case. In addition, the Potency result in [12], in [14], in assay [16], in assay [18] and in [19] was “inactive” throughout. Besides, the Potency in assay [2] was 61.1 µM (active); in assay [7], 61.1 µM (active); in [11], 54.5 µM (active); in assay [13] it was 54.5 µM (active); in assay [15] it was 61.1 µM (active). Also, the molecule was classed as inactive in assay [17].
As to `O=C(Nc1cccc([N+](=O)[O-])c1)c1cc2ccccc2cc1O`, the Potency in [1] was 6.86 µM (active); in assay [2], 5.45 µM (active); in assay [3] it was 5.45 µM (active); in [5], 1.54 µM (active); in assay [12], 3.86 µM (active); in assay [13], 30.6 µM (active). In addition, the Potency result in [6], in [20], in [8], in [14], in assay [16] and in assay [18] was “inactive” throughout.

The record behind these values is PubChem BioAssay (Tox21).
